Bioassay records as filed in PubChem BioAssay.
This is a sample that favours compounds with a hit; in the whole collection about 8.7% have one here.
Sfp inh – qHTS Assay for Inhibitors of Bacillus subtilis Sfp phosphopantetheinyl transferase (PPTase); 3.5% of 310,000 active; Potency, µM, without a hit: largest response in the series, negative = inhibition, hits mostly inhibitors; Biochemical Sfp PPTase activity, qHTS; 4'-phosphopantetheinyl transferase ffp (Bacillus subtilis), Q9F4F7;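 also: the enzyme is Sfp with the accession as filed and its product quenches rhodamine fluorescence; 0% = enzyme reaction without inhibitor and -100% = no enzyme wells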
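Compounds were incubated with enzyme (final 15 nM) for 15 min at room temperature before substrate addition started the reaction. Fluorescence at 525 nm excitation, 598 nm emission was recorded immediately and after 30 minutes.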
ALOX12 inh – Primary qHTS assay for inhibitors of human arachidonate 12S-lipoxygenase (ALOX12): Round 2. Polyunsaturated fatty acid lipoxygenase ALOX12 (Homo sapiens), P18054. purified 12hLO, xylenol orange hydroperoxide absorbance. Potency, µM (highest dose often 108 µM), for inactives: at the top dose activity change, negative = inhibition, most hits filed as inhibitors. 1.1% of 580,000 active. AID 1671190, 2021; also: % is scaled to controls: 0 for no effect and ±100 for the full control effect
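Purified human 12hLO at 150 nM in 25 mM Hepes, 0.01% Triton X-100, pH 7.0, preincubated 15 min at room temperature with compound. Reaction started with 40 uM arachidonic acid, 30 min at room temperature. Hydroperoxide measured by Fe-xylenol orange, 573/405 nm absorbance ratio.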
JMJD2A Tudor inh – qHTS Assay for Inhibitors of JMJD2A-Tudor Domain; Lysine-specific demethylase 4A (Homo sapiens), O75164; AID 504339, 2011; Potency, µM (titrated, usually from 114 µM), without a hit: at the highest dose activity change, negative = inhibition, most hits filed as inhibitors; 4.4% of 390,000 active; AlphaScreen JMJD2A-Tudor / H3K4me3 peptide binding; also: % is scaled to controls: 0 for no effect and ±100 for the full control effect; nearly all actives have a fitted effect of over 50% in size
HP1b chromo inh – HTS for Inhibitors of HP1-beta Chromodomain Interactions with Methylated Histone Tails; Chromobox protein homolog 1 (Homo sapiens), P83916; AlphaScreen HP1-beta / biotin-H3K9me3 peptide binding; Potency, µM (doses to about 114 µM), without a hit: top-dose activity change, negative = inhibition, hits mostly inhibitors; 0.56% of 390,000 active; also: nearly all actives have a fitted effect of over 70% in size
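HP1-beta protein (50 nM final) preincubated 30 min at room temperature with biotinylated H3(1-18)K9me3 peptide (50 nM) in PBS pH 7.4, 0.01% Tween-20, then compound added for 30 min. AlphaScreen streptavidin donor/nickel chelate acceptor beads (10 ug/mL final), 30 min dark, luminescence read.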
BAZ2B inh – qHTS Assay for Inhibitors of BAZ2B. Bromodomain adjacent to zinc finger domain protein 2B (Homo sapiens), Q9UIF8. AlphaScreen BAZ2B-H3K14Ac peptide displacement. Potency, µM (top dose mostly 114 µM), for the others: at the top dose activity change, negative = inhibition, hits mostly inhibitors. 4.4% of 360,000 active. AID 504333, 2011; also: % is scaled to controls: 0 for no effect and ±100 for the full control effect; nearly all actives have a fitted effect of over 60% in size
Target sequence (Q9UIF8 whole entry, looked up, the tested form may be a part): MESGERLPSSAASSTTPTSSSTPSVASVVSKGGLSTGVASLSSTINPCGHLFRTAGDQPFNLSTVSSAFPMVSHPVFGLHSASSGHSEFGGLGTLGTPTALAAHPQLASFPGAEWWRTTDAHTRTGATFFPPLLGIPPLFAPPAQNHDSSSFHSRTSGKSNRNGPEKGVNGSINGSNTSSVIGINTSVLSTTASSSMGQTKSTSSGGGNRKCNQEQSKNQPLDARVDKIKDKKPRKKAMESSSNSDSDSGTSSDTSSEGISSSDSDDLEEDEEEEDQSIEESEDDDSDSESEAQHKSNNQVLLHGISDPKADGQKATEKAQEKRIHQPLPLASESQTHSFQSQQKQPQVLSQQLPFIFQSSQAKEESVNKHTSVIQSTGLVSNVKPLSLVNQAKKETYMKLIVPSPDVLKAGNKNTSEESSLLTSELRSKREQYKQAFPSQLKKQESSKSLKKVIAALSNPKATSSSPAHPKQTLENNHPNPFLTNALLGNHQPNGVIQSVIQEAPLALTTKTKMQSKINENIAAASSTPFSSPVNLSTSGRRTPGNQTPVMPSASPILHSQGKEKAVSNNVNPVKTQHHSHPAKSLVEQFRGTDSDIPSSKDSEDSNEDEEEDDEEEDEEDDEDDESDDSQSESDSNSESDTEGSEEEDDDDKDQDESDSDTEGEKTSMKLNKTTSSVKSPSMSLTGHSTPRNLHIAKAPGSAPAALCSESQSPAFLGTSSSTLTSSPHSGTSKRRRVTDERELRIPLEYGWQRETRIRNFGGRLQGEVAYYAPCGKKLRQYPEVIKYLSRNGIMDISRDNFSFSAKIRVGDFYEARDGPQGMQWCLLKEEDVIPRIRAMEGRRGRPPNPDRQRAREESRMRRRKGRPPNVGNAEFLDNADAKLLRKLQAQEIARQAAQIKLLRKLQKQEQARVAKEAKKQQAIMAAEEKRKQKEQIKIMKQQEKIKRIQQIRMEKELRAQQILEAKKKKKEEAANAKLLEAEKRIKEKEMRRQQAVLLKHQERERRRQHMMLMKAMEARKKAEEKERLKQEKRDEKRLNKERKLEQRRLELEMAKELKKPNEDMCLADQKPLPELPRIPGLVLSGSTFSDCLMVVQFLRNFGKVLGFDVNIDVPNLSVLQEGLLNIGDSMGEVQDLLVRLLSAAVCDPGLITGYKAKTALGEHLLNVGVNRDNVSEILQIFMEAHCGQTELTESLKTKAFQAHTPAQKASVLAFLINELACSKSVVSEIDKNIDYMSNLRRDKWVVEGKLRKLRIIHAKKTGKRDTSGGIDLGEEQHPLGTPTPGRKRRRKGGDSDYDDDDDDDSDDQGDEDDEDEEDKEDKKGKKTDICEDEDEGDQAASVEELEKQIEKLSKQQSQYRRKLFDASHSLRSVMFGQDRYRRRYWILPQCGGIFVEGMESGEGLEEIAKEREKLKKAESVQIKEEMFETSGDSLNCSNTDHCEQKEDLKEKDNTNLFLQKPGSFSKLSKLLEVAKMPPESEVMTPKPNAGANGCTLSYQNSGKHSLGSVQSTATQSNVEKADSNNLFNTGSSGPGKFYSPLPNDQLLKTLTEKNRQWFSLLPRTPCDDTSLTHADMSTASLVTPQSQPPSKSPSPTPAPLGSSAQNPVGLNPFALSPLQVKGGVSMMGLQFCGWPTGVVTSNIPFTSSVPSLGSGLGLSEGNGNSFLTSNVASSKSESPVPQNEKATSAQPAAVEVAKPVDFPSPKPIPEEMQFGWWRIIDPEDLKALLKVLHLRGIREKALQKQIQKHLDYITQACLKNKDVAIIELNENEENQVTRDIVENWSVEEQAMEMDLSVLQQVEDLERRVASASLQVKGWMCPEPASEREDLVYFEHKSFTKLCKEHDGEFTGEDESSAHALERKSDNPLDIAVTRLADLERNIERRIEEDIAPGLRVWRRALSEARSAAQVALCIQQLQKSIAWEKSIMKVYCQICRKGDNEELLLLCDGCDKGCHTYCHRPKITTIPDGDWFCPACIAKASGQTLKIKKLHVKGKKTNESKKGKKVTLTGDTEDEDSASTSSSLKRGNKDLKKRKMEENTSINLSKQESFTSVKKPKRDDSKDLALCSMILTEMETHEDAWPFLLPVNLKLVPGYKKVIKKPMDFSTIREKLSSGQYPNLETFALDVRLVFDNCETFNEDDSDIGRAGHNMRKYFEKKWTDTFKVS
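BAZ2B (50 nM) with biotin-H3(5-23)K14Ac peptide (50 nM) in PBS pH 7.4, 0.01% Tween-20, preformed 30 min, then compound 30 min at room temperature; top concentration 110uM. AlphaScreen streptavidin donor/nickel chelate acceptor beads (10 ug/mL final), 20 min dark, signal read.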
G9a block – qHTS Assay for Inhibitors of Histone Lysine Methyltransferase G9a; Histone-lysine N-methyltransferase EHMT2 (Homo sapiens), Q96KQ7; G9a H3K9 monomethylation, AlphaScreen, 2 h; Potency, µM (top dose mostly 102 µM), for inactives: at the top dose activity, negative = inhibition, usual class: inhibitors; 8.8% of 350,000 active; AID 504332, 2011; also: % is scaled to controls: 0 for no effect and ±100 for the full control effect; nearly all actives have a fitted effect of over 75% in size
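Quantitative HTS format: methyltransferase activity on a biotin-tagged H3K9 peptide is measured by AlphaScreen, using a rabbit anti-monomethyl-H3K9 antibody with streptavidin donor and anti-IgG acceptor beads. Final levels are 20 nM enzyme, 500 nM peptide, 20 uM SAM; 2 h RT.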
Starred values were filed as active, the others as inactive; [ ] = another dose, or the depositor's remark. Calls follow the shape of the dose curve; as a rule, active = well fitted curve in the direction sought with a large enough effect; inconclusive = small, poorly fitted or top-dose-only effect, or another doubt; inactive = no such curve, though single readings can be large; an effect the other way counts as inactive or inconclusive. Potency is read from the fitted curve at half-maximal effect.

`Cc1ccc(N(CC(=O)Nc2ccc(Cl)cc2)S(=O)(=O)c2cccc3nonc23)cc1` gave ALOX12 inh inconclusive, JMJD2A Tudor inh inconclusive, HP1b chromo inh 13.1% and G9a block inconclusive.
For Cc1ccc(NC(=S)Nc2ccc3[nH]c(=O)[nH]c3c2)cc1 the results were Sfp inh inconclusive, ALOX12 inh -1.3%, JMJD2A Tudor inh -6.6%[11.4 µM], HP1b chromo inh -14.7%, BAZ2B inh -20.9% and G9a block 50.1µM*.
Cn1c(NC(=O)/C=C/c2ccco2)cc(=O)n(C)c1=O was read as Sfp inh 56.2µM*, ALOX12 inh -2.0%, JMJD2A Tudor inh -5.2%, HP1b chromo inh 32.6%, BAZ2B inh -2.3% and G9a block inconclusive.
For c1coc(CNC2C3CC4CC(C3)CC2C4)c1 (stereo not drawn) the results were Sfp inh 9.7%, ALOX12 inh -19.0%, JMJD2A Tudor inh -13.2%, HP1b chromo inh 10.7%, BAZ2B inh -14.9% and G9a block -49.1%.
`COc1ccc(-n2c(=O)[nH]c3cccnc32)cc1` gave ALOX12 inh 12.4%[176 µM].
For CN(CC(=O)Nc1ccc(F)c(F)c1F)C(=O)c1cc(-c2ccncc2)nc2ccccc12 the results were ALOX12 inh -18.1%, JMJD2A Tudor inh -28.3%, HP1b chromo inh -4.4%, BAZ2B inh -7.0% and G9a block 56.2µM*.
`CCC(C)NC(=O)C1CC(c2ccccc2)CN(C(=O)c2ccc(OC)cc2)C1` (stereo not drawn) gave ALOX12 inh 39.2%.
O=C(c1cccnc1)N1CCCC(n2cc(-c3nc(-c4ccccc4)no3)nn2)C1 (stereo not drawn) was read as ALOX12 inh 39.8µM*.
For O=C(COC(=O)c1ccc(-c2ccc([N+](=O)[O-])cc2)o1)NC(=O)NC1CCCCC1 the results were Sfp inh inconclusive, ALOX12 inh -15.0%, JMJD2A Tudor inh -31.4%, HP1b chromo inh -10.8%, BAZ2B inh -6.1% and G9a block 39.8µM*.
O=C(N/N=C/c1cn(Cc2cccc(F)c2)c2ccccc12)c1cc(O)cc(O)c1 was read as Sfp inh -21.4%, ALOX12 inh inconclusive, JMJD2A Tudor inh 7.08µM*, HP1b chromo inh 11.2µM* and BAZ2B inh 6.31µM*.
COc1cc(NC(=O)CCS(=O)(=O)c2nc(-c3ccc4c(c3)OCO4)cc(C(F)(F)F)n2)cc(OC)c1OC was read as ALOX12 inh -13.5%, JMJD2A Tudor inh -0.3%, HP1b chromo inh 66.0%, BAZ2B inh 0.1% and G9a block inconclusive.
For O=C(Nc1nnc(-c2ccco2)o1)c1ccc2ccccc2c1 the results were Sfp inh 12.7%, ALOX12 inh 11.9%, JMJD2A Tudor inh -15.2%[57.1 µM], HP1b chromo inh 48.1%, BAZ2B inh 8.2% and G9a block -4.1%[59 µM].
`CC(C)(CO)NCc1ccc(Br)cc1` gave Sfp inh -9.2%, ALOX12 inh 2.7%, JMJD2A Tudor inh 7.94µM*, HP1b chromo inh 3.0%, BAZ2B inh -36.2% and G9a block -23.2%.
Screening CC(=O)c1ccc(N2CCN(C(=O)C3CCN(S(=O)(=O)c4ccc(F)cc4)CC3)CC2)cc1 returned ALOX12 inh 163.8%, JMJD2A Tudor inh -21.6%, HP1b chromo inh 16.7%, BAZ2B inh -5.3% and G9a block 7.2%[2.33 µM].
Screening Cc1occc1-c1nnc(SCc2cc(=O)n3cc(Br)ccc3n2)n1C returned Sfp inh -19.7%, ALOX12 inh -18.3%, JMJD2A Tudor inh inconclusive, HP1b chromo inh 13.7%, BAZ2B inh 56.2µM* and G9a block -24.7%[59 µM].
